Laboratory results from the supplement of paper PMC4840960.

What follows are molecules tested on E18 rat cortical neuron-glia co-culture (assay: fiber score / MBP score (myelination specific beyond OL differentiation) (ratio); higher = more myelination-specific MBP alignment). Conditions: 1 µM; treatment time: 8 days (DIV5-DIV13).
Summary of the method: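 Library compounds were applied at 1 or 5 µM in myelination medium, DIV5 to DIV13, to primary E18 rat cortical co-cultures grown at 20,000 cells/well in 96-well plates. After 4 % paraformaldehyde fixation and MBP/Olig2/DAPI immunostaining, four 10X fields per well in duplicate wells were scored. Each value is continuous MBP fiber length per Olig2+ nucleus divided by thresholded MBP area × intensity per Olig2+ nucleus.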

| Compound | fiber score / MBP score |
| --- | --- |
| c1cnc(N2CCN(Cc3ccc4c(c3)OCO4)CC2)nc1 [Piribedil] | 0.774 |
| CC(=O)[C@H]1CC[C@H]2[C@@H]3C[C@H](C)C4=CC(=O)CC[C@]4(C)[C@H]3[C@@H](O)C[C@]12C [Medrysone] | 1.11 |
| CN(C)CCCN1c2ccccc2CCc2ccc(Cl)cc21 [Clomipramine] | 1.05 |
| CCCc1nc(C(C)(C)O)c(C(=O)O)n1Cc1ccc(-c2ccccc2-c2nnn[nH]2)cc1 [Olmesartan] | 0.778 |
| Nc1nc(N)nc(-c2cc(Cl)ccc2Cl)n1 [Irsogladine] | 0.913 |
| CC(C)OC(=O)CCC/C=C\C[C@@H]1[C@@H](CC[C@@H](O)CCc2ccccc2)[C@H](O)C[C@@H]1O [Latanoprost] | 0.955 |
| CC1CNc2c(cccc2S(=O)(=O)N[C@@H](CCCNC(=N)N)C(=O)N2CC[C@@H](C)C[C@@H]2C(=O)O)C1 (stereo partly drawn) [Argatroban] | 0.647 |
| COc1c(N2CCNC(C)C2)c(F)cc2c(=O)c(C(=O)O)cn(C3CC3)c12 (stereo not drawn) [Gatifloxacin] | 0.508 |
| O=C1N(c2ccccc2)c2ccccc2C1(Cc1ccncc1)Cc1ccncc1 [Linopirdine] | 0.779 |
| COc1ccccc1N1CCN(CCCNc2cc(=O)n(C)c(=O)n2C)CC1 [Urapidil] | 0.767 |
| CN1C2CCCC1CC(NC(=O)c1nn(C)c3ccccc13)C2 (stereo not drawn) [Granisetron] | 0.781 |
| Cc1ccc(-c2cc(C(F)(F)F)nn2-c2ccc(S(N)(=O)=O)cc2)cc1 [Celecoxib] | 0.757 |
| CCc1cccc2c3c([nH]c12)C(CC)(CC(=O)O)OCC3 (stereo not drawn) [Etodolac] | 0.706 |
